Data on 7 compounds can be found in PubChem BioAssay (Tox21).

A number with no mark means an inactive call. Records with an inconclusive call do not appear. Activity calls are given as the source filed them. Unless noted, the call rests on the fitted dose curve; in most records, active means well fitted curve in the direction sought with a large enough effect in the repeat runs; inconclusive means weak or mixed curves; inactive means no such curve, though single readings can be large; an effect the other way counts as inactive or inconclusive.

Experiment [1] is described as follows: qHTS assay to identify small molecule agonists of the estrogen receptor alpha (ER-alpha) signaling pathway in the presence of an antagonist - cell viability counter screen (AID 1259386).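 Further: series mostly up to about 92 µM; cells exposed to compounds for 22 h at 37 °C before the viability read; nearly all actives have a fitted effect of over 30% in size.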 In a few lines:
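The test measures whether compounds kill ER-alpha reporter cells (VM7Luc4E2) under antagonist co-treatment (ICI-182,780, 10.0nM). Fluorescence from CellTiter-Fluor is read after a 22hr exposure.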
For orientation: qHTS replaces the single test concentration by a dilution series.

Experiment [2] deals with Progesterone receptor (Homo sapiens) (UniProt P06401). Nature of the experiment: qHTS assay to identify small molecule agonists of the progesterone receptor (PR) signaling pathway (AID 1346784; calls by dose curve; further: nearly all actives have a fitted effect of over 30% in size; further: potency means the concentration at half of the fitted maximal effect). A digest of the protocol:
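The screen uses PR-UAS-bla HEK 293T cells in charcoal-stripped serum (2%). Compounds are applied for 16 hr at 37C after a 6 hr pre-incubation, and reporter activity is detected with a FRET beta-lactamase substrate after 2 hr at room temperature.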

For experiment [3] the target is unchanged. Description: qHTS assay to identify small molecule antagonists of the progesterone receptor (PR) signaling pathway (AID 1346795; active means well fitted inhibition curve with a large enough effect in the signal ratio in the repeat runs, not every such curve was filed as active; the % refers to the signal ratio). In a few lines:
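After 6 hr plating at 37C in 2% stripped-serum medium, PR-UAS-bla HEK293T cells got compounds, then 1 nM R5020. Sixteen hours later, LiveBLAzer substrate was applied for 2 hr at room temperature and fluorescence was recorded.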

The nature of experiment [4]: qHTS assay to identify small molecule antagonists of the progesterone receptor (PR) signaling pathway - cell viability counter screen (AID 1346798). Further: series mostly up to about 92 µM; nearly all actives have a fitted effect of over 50% in size. A digest of the protocol: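 Viability was determined by ATP-based luminescence (CellTiter-Glo) in PR-UAS-bla HEK293T cells cultured in 2% charcoal-stripped serum and incubated 16 hr with compounds under R5020 stimulation.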

The nature of experiment [5]: qHTS assay to identify small molecule agonists of the progesterone receptor (PR) signaling pathway - cell viability counter screen (AID 1346799; calls by dose curve; further: nearly all actives have a fitted effect of over 45% in size). A digest of the protocol:
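Viability was scored by ATP luminescence (CellTiter-Glo, 30 min, room temperature) in the same wells used for the reporter readout, after 16 hr compound exposure of PR-UAS-bla HEK293T cells.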

A short description of experiment [6]: qHTS assay to identify small molecule antagonists of the TGF-beta/Smad signaling pathway - cell viability counter screen (AID 1346824). Further: nearly all actives have a fitted effect of over 50% in size. In a few lines: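 Cytotoxicity counter-screen run in the same wells as the beta-lactamase Smad reporter read: CellTiter-Glo luminescence after 30 min at room temperature. HEK 293T SBE-bla cells had 5 hr compound exposure at 37 C with TGF-beta1 (0.25 ng/mL stock).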

Experiment [7] can be described thus: qHTS assay to identify small molecule agonists of the TGF-beta/Smad signaling pathway - cell viability counter screen (AID 1346829). Further: top concentration of the series differs between compounds; nearly all actives have a fitted effect of over 45% in size. In a few lines: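 Here the cytotoxicity of library compounds is measured in SBE-bla HEK 293T cells treated for 5 hr, using CellTiter-Glo added to wells already read for the beta-lactamase reporter.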
The nature of experiment [8]: qHTS assay to identify small molecule agonists of the TGF-beta/Smad signaling pathway (AID 1346859; active means well fitted activation curve with a large enough effect in the signal ratio in the repeat runs, not every such curve was filed as active; the % refers to the signal ratio; further: series mostly up to about 77 µM). In a few lines: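 Dual-wavelength fluorescence (460/530 nm emission) quantified beta-lactamase expression under the Smad binding element in HEK 293T cells following 5 hr compound treatment at 37 C.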
Experiment [9] has as its target Thyrotropin-releasing hormone receptor (Homo sapiens) (UniProt P34981). Nature of the experiment: qHTS assay to identify small molecule antagonists of the thyrotropin-releasing hormone receptor (TRHR) signaling pathway (AID 1346877; active means well fitted inhibition curve with a large enough effect in the repeat runs, not every such curve was filed as active; further: series mostly up to about 51 µM). In a few lines:
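Overnight-plated (18 h, 37 °C) HEK293 cells expressing TRHR were dye-loaded 2 h, treated with compound, then stimulated with TRH at 1 nM final. Fluorescence intensity was captured every second for 3 min.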

Experiment [10] has the same target. Description: qHTS assay to identify small molecule agonists of the thyrotropin-releasing hormone receptor (TRHR) signaling pathway (AID 1346891; calls by dose curve;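 further: HEK293 cells expressing TRHR with calcium dye readout; series mostly up to about 58 µM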). In a few lines:
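Kinetic fluorescence (3 min, 1 s intervals) reported intracellular calcium after compound transfer onto TRHR-Hek293 cells pre-loaded with dye for 2 h at 37 °C.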

The nature of experiment [11]: Caspase-3/7 induction in HepG2 cells by small molecules, qHTS assay (AID 1346978). Further: nearly all actives have a fitted effect of over 15% in size. A digest of the protocol:
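Caspase-3/7 induction was measured by Caspase-Glo 3/7 luminescence (30 min, room temperature) after a 17 hr compound exposure of wild-type HepG2 cells seeded at 2,000 per well and pre-incubated 5 hr.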

A short description of experiment [12]: Caspase-3/7 induction in CHO-K1 cells by small molecules, qHTS cell viability counter screen (AID 1346979). Further: nearly all actives have a fitted effect of over 35% in size. In a few lines: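 Seeding: 1,500 CHO-K1 cells/well. Rest: 5hr, 37C. Treatment: compounds in DMSO, 16hr. Read: CellTiter-Fluor, 1hr, fluorescence.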
A short description of experiment [13]: Caspase-3/7 induction in CHO-K1 cells by small molecules, qHTS assay (AID 1346980). Further: nearly all actives have a fitted effect of over 15% in size. In a few lines:
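Luminescent Caspase-Glo 3/7 read (30min, room temperature) quantified apoptosis induction. Cells were wild-type CHO-K1, treated with compound for 17hr at 37 C and 5% CO2.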

Experiment [14] is described as follows: Caspase-3/7 induction in HepG2 cells by small molecules, qHTS cell viability counter screen (AID 1346981). Further: series mostly up to about 92 µM; nearly all actives have a fitted effect of over 30% in size. In a few lines: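 Treatment of HepG2 cells with DMSO-delivered compounds ran 16 hr at 37 C following a 5-hr pre-incubation of 2,000 cells/well. CellTiter-Fluor fluorescence, read after 1 hr, served as the viability measure in a qHTS format.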
In experiment [15] the target is Cytochrome P450 2D6 (Homo sapiens) (UniProt P10635). Nature of the experiment: Cytochrome P450 Family 2 Subfamily D Member 6 (CYP2D6) small molecule antagonists: luciferase reporter qHTS assay (AID 1671196). Further: series mostly up to about 120 µM; nearly all actives have a fitted effect of over 50% in size. A digest of the protocol:
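Chemicals tested for interference with CYP2D6 activity; proluciferin substrate, NADPH regeneration, 1 h at room temperature, luminescent detection.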
(Reporter assays use an easily measured gene product as a stand-in for the process of interest.)

Experiment [16] can be described thus: Human pregnane X receptor (PXR) small molecule agonists, qHTS cell viability counter screen (AID 1346977). Further: nearly all actives have a fitted effect of over 50% in size. A digest of the protocol: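 HepG2 cells stably carrying the PXR-Luc reporter are cultured with 5% charcoal-stripped FBS and treated with compounds for 24hr. CellTiter-Fluor is added at 23hr and fluorescence is read after 1hr.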
The target in experiment [17] is Nuclear receptor subfamily 1 group I member 2 (Rattus norvegicus) (UniProt Q9R1A7). Description: Rat pregnane X receptor (rPXR) activation by small molecules, qHTS assay (AID 1346983). Further: nearly all actives have a fitted effect of over 20% in size. The note with it: rPXR luciferase reporter cells, One-Glo luminescence, 24 h; active compounds read high. In a few lines:
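Luminescent readout (One-Glo luciferase, 30 min room temperature) followed 24 hr compound treatment at 37 C of rPXR cells plated 2,000 per well and preincubated 5hr; qHTS format with compounds delivered in DMSO.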

In experiment [18] the target is Nuclear receptor subfamily 1 group I member 2 (Homo sapiens) (UniProt O75469). Description: Human pregnane X receptor (PXR) activation by small molecules, qHTS assay (AID 1346985). Further: nearly all actives have a fitted effect of over 40% in size. In a few lines:
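DPX-2 cells (HepG2 co-transfected with a PXR response element and a CYP3A4-promoter luciferase construct) were seeded at 2,000 per well, rested 5 hr at 37C, then exposed to DMSO-dissolved compounds for 24 hr. Activation was read as luciferase luminescence.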

For experiment [19] the target is unchanged. Description: Human pregnane X receptor (PXR) small molecule agonists, qHTS assay (AID 1346982). Further: nearly all actives have a fitted effect of over 35% in size. A digest of the protocol:
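Stable HepG2 line reporting PXR-mediated CYP3A4 expression via luciferase. Treatment: 24 hr with compounds in DMSO at 37 C. Detection: ONE-Glo luminescence.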
On the % scale 0 is the no-effect control and ±100 the full control effect.

Chain of Progesterone receptor (Homo sapiens) (P06401 whole entry, looked up): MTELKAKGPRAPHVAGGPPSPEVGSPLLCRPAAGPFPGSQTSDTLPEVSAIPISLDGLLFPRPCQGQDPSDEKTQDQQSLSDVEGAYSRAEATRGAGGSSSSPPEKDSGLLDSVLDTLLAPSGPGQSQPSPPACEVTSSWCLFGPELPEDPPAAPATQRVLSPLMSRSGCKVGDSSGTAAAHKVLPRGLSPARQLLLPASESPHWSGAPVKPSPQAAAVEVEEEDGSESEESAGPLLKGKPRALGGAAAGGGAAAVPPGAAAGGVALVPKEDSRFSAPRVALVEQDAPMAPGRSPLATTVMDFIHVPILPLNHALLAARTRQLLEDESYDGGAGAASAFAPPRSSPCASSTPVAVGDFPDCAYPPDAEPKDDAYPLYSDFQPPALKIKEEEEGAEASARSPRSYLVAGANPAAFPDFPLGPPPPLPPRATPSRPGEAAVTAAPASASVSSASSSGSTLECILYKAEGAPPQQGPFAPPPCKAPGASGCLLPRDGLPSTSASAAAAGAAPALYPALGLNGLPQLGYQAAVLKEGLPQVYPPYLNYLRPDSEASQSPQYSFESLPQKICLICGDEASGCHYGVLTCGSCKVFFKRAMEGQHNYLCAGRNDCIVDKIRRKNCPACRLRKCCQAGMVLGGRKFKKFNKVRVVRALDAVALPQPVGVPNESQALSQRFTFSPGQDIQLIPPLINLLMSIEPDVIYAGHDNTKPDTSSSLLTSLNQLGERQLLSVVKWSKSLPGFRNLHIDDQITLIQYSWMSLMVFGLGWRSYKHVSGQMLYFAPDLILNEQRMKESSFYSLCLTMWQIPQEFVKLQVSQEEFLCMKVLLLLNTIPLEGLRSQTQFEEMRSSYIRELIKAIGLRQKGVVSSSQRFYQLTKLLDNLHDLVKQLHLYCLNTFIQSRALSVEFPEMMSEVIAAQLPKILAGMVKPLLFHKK
Chain of Nuclear receptor subfamily 1 group I member 2 (Homo sapiens) (O75469 whole entry, looked up): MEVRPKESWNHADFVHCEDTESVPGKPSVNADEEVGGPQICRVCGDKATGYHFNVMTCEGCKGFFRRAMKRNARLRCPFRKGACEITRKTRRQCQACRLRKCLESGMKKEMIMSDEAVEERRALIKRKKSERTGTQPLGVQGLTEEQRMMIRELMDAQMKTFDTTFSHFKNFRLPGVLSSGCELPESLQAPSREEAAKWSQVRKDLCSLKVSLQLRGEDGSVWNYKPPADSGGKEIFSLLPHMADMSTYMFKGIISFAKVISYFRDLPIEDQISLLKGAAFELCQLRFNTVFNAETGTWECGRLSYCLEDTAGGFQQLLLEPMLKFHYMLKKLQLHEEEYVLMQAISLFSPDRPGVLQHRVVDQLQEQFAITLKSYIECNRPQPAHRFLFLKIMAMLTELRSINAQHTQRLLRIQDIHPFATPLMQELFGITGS
Chain of Cytochrome P450 2D6 (Homo sapiens) (P10635 whole entry, looked up): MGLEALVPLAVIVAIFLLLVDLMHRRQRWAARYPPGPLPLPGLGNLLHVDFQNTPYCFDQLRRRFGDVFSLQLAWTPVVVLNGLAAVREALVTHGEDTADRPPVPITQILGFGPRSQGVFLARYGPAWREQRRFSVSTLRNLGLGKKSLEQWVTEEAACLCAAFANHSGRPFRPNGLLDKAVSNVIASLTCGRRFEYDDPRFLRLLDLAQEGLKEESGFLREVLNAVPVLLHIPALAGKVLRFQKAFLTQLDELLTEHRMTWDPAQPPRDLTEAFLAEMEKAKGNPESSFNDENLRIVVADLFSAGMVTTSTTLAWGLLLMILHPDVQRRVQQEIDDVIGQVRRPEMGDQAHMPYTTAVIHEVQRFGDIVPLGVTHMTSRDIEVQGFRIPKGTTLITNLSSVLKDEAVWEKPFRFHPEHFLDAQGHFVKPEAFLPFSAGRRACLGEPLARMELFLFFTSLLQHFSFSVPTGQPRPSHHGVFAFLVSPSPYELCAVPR
Chain of Thyrotropin-releasing hormone receptor (Homo sapiens) (P34981 whole entry, looked up): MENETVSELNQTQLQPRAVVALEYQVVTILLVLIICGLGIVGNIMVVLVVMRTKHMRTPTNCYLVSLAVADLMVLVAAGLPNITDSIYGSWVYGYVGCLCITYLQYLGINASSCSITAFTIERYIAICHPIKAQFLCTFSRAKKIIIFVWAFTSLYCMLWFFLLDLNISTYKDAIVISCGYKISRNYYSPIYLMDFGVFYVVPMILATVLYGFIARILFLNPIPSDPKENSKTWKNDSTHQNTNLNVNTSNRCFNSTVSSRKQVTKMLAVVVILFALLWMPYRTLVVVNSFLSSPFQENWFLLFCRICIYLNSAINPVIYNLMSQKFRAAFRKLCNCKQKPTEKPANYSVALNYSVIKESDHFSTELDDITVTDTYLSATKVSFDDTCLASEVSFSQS
Chain of Nuclear receptor subfamily 1 group I member 2 (Rattus norvegicus) (Q9R1A7 whole entry, looked up): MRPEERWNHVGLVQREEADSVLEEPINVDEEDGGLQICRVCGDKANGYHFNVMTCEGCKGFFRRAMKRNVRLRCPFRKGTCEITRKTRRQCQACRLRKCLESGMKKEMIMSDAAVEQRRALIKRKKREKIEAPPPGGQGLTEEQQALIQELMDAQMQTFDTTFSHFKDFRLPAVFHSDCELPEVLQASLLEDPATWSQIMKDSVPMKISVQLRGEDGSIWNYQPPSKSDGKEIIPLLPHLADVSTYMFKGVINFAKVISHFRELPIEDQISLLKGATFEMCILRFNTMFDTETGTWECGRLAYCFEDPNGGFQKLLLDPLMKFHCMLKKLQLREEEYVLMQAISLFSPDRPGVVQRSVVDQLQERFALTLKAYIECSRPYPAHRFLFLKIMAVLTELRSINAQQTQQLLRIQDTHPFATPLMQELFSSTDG

On to `C=CCCC(=O)/C=C/C1C(C)=CCCC1(C)C` (centres undefined), for which the Potency entry in [1], in experiment [2], in experiment [3], in experiment [4], in experiment [5] and in [6] was “inactive” in each case. The Potency result in experiment [7], in experiment [8], in experiment [9], in [11], in experiment [12] and in [13] was “inactive” throughout. For the same compound, the Potency result in [14] and in experiment [15] was “inactive” throughout. Moreover, in experiment [10], the compound was classed as inactive.
For `CC(=O)CC(=O)Nc1ccc(S(=O)(=O)O)cc1`, the Potency entry in experiment [1], in experiment [2], in [3], in experiment [4], in experiment [5] and in experiment [6] was “inactive” throughout. Also, the Potency result in [7], in experiment [8], in experiment [9], in [16], in [11] and in [12] was “inactive” throughout. For the same compound, the Potency result in experiment [13], in [14] and in experiment [15] was “inactive” throughout. The call in experiment [10] was inactive.
Regarding `O=C(O)c1cc(=O)c2ccccc2o1`, the Potency entry in experiment [1], in experiment [2], in [3], in [4], in [5] and in experiment [6] was “inactive” throughout. The Potency result in experiment [7], in experiment [8], in experiment [9], in experiment [16], in experiment [11] and in experiment [12] was “inactive” throughout. Further, the Potency entry in experiment [13], in experiment [14], in [18] and in [15] was “inactive” each time. Further, the outcome in experiment [10] was inactive. Moreover, the max activation in [17] was -0.583%.
Take `Cc1cccc(C)c1NC(=O)c1ccc(N)cc1`: the Potency result in experiment [1], in experiment [2], in experiment [3], in experiment [4], in [5] and in [6] was “inactive” each time. Further, the Potency result in [7], in experiment [8], in experiment [16], in [11], in experiment [12] and in experiment [13] was “inactive” throughout. Besides, the Potency result in experiment [14], in experiment [19] and in [15] was “inactive” each time.
In the case of `Cc1ccc(-c2ccccc2)cc1`, the Potency entry in experiment [1], in [2], in experiment [3], in experiment [4], in experiment [5] and in experiment [6] was “inactive” each time. In addition, the Potency result in [7], in [9], in experiment [16], in [11], in experiment [12] and in experiment [13] was “inactive” each time. Further, the Potency result in experiment [14], in experiment [19] and in experiment [15] was “inactive” each time. Further, in [10], the call was inactive.
Turning to `CCCCCc1ccc(Cl)cc1`, the Potency entry in experiment [1], in experiment [2], in experiment [3], in experiment [4], in [5] and in experiment [6] was “inactive” in each case. The Potency entry in experiment [7], in experiment [8], in experiment [9], in experiment [12], in experiment [13] and in experiment [14] was “inactive” each time. The Potency result in experiment [15] was “inactive”. The outcome in experiment [10] was inactive.
As to `O=C1OC2(c3ccc(O)cc3Oc3cc(O)ccc32)c2ccc(N=C=S)cc21`, the Potency result in experiment [1], in [3], in [4], in [5], in experiment [6] and in [7] was “inactive” throughout. For the same compound, the Potency result in experiment [8], in experiment [16], in experiment [11], in [12], in [13] and in [14] was “inactive” in each case. In addition, the Potency entry in [19] and in experiment [15] was “inactive” in each case. For the same compound, the Potency in experiment [2] was 879 nM (active).
